Source: PubChem
Hits are enriched below; roughly 18% of the tested compounds scored in any of these assays.
DT40 TDP1 CPT: qHTS for Inhibitors of human tyrosyl-DNA phosphodiesterase 1 (TDP1): qHTS in cells in presence of CPT; chicken DT40 Tdp1-/-;hTDP1 cells + 20 nM CPT, ATP luminescence, 48 h; Potency, µM (highest dose often 46.2 µM), without a hit: at the top dose activity change, negative = growth inhibition, actives largely listed as inhibitors; 12% of 420,000 active; also: potency is read from the fitted curve at half-maximal effect; nearly all actives have a fitted effect of over 55% in size
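Chicken DT40 Tdp1-/- cells stably complemented with human TDP1 were seeded at 400 cells/well in medium containing 20 nM camptothecin, exposed to pin-transferred compounds, and grown at 37 °C for at least 48 hr. Viability was read as ATP luminescence.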
TDP1 inh: qHTS Assay for Inhibitors of Tyrosyl-DNA Phosphodiesterase (TDP1); Potency, µM (doses to about 130 µM), for the others: at the highest dose activity change, negative = inhibition, hits mostly inhibitors; 0.28% of 350,000 active; recombinant TDP1, AlphaScreen DNA substrate cleavage; AID 485290, 2010; also: potency is read from the fitted curve at half-maximal effect; nearly all actives have a fitted effect of over 40% in size
Target sequence (Q9NUW8 whole entry, looked up): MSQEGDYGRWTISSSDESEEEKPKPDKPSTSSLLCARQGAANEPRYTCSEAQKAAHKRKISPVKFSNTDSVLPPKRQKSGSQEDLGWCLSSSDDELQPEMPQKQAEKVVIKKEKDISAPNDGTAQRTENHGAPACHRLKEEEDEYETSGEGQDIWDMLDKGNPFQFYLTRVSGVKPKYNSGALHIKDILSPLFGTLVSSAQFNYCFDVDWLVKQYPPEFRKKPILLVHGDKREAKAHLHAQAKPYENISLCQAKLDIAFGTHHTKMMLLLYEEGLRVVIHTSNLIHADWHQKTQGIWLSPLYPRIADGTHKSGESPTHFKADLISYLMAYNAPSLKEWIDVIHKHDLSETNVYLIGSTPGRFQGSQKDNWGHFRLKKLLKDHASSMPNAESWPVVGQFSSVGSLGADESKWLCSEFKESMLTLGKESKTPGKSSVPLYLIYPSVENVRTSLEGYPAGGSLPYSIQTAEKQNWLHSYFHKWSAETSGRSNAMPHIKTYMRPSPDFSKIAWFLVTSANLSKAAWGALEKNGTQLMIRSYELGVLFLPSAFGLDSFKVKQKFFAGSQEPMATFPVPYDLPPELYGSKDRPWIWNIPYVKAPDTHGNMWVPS
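Enzyme-compound mixtures sat 15 min at room temperature, followed by a 5 min reaction with 15 nM final substrate and 10 min with AlphaScreen beads. Recombinant human Tdp1 was used at 1 nM final.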
CtBP-E1A blk: qHTS Assay for Inhibitors of the CtBP/E1A Interaction. CtBP / adenovirus E1A interaction (AlphaScreen). AlphaScreen GST-E1A/His-CtBP binding, 1536-well; stronger effect = lower value. activity change, % (test concentration not listed). 0.49% of 340,000 active. AID 651724, 2012; in the data active = activity change below about -65%; inconclusive = mostly about -30% to -63%
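Homogeneous bead-based format: GST-tagged E1A captured on glutathione donor beads, His-tagged CtBP on nickel acceptor beads; compounds precede bead addition by 2 h at 37 °C.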
TDP1 cell noCPT: qHTS for Inhibitors of human tyrosyl-DNA phosphodiesterase 1 (TDP1): qHTS in cells in absence of CPT; DT40 Tdp1-/- hTDP1 cells, no CPT, ATP luminescence, 48 h; Potency, µM (top dose mostly 46.2 µM), for the others: at the top dose activity change, negative = growth inhibition, actives largely listed as inhibitors; 15% of 420,000 active; AID 686978, 2013; also: potency is read from the fitted curve at half-maximal effect; nearly all actives have a fitted effect of over 55% in size
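Chicken DT40 Tdp1-/- cells complemented with human TDP1, screened without camptothecin (DMSO vehicle only), 400 cells/well. Compounds pin-transferred, cells incubated at 37 °C for at least 48 hr. Growth read as ATP-dependent luminescence (CellTiter-Glo, 30 min at RT).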
Six1-Eya2 inh: qHTS Assay for Inhibitors of the Six1/Eya2 Interaction; Homeobox protein SIX1 (Homo sapiens) + Protein phosphatase EYA2 (Homo sapiens), …; AlphaScreen GST-Six1/His-Eya2 binding, biochemical; stronger effect = lower value; activity change, % (test concentration not listed); 0.56% of 360,000 active; in the data active = activity change below about -65%; inconclusive = mostly about -30% to -63%
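GST-Six1 + His-Eya2 (5X stock: 250/500 nM); Tris pH 8.0, 300 mM NaCl, 0.05% BSA, 0.02% Tween 20; GSH donor/Ni acceptor beads; 1 h 37 °C dark; AlphaScreen readout.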
IL1B secr inh: qHTS for Inhibitors of Inflammasome Signaling: IL-1-beta AlphaLISA Primary Screen | activity change, % at 57.5 µM | 4.7% of 360,000 active | THP-1 LPS/ATP IL-1B secretion, AlphaLISA, 16 h; stronger effect = lower value; in the data active = activity change below about -50%; inconclusive = mostly about -30% to -49%
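THP-1 cells pretreated 1 hr with compounds (up to 57.5 uM final), then stimulated with LPS (250 ng/mL final) plus ATP (1.25 mM final); secreted IL-1B measured by AlphaLISA after 16 hr, decreased signal indicating inhibition.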
* marks the source's active call; other numbers are inactive results; [ ] = dose if it differs, or a comment. Unless noted, calls follow the shape of the dose curve; as a rule, active = well fitted curve in the direction sought with a large enough effect; inconclusive = small, poorly fitted or top-dose-only effect, or another doubt; inactive = no such curve, though single readings can be large; an effect the other way counts as inactive or inconclusive. % is scaled to controls: 0 for no effect and ±100 for the full control effect.

Results for Cc1ccc(-c2ccc(CN3C(C)C(=O)N(Cc4cn(Cc5ccco5)nn4)CCS3(=O)=O)cc2)c(C)c1 (centres undefined) ?
DT40 TDP1 CPT: inconclusive; CtBP-E1A blk: -1.9; TDP1 cell noCPT: inconclusive; Six1-Eya2 inh: -10.8; IL1B secr inh: -60.8*

What do the screens show for `CC[C@H](C)[C@H](NC(N)=O)C(=O)OCC(=O)NCc1ccc(Cl)cc1`?
DT40 TDP1 CPT: 3.6%; TDP1 inh: 4.6%; TDP1 cell noCPT: -25.2%; Six1-Eya2 inh: -8.5; IL1B secr inh: -3.9

How did O=C(COC(=O)c1ccc([N+](=O)[O-])o1)NC1CCS(=O)(=O)C1 (centres undefined) do in these assays?
DT40 TDP1 CPT: -9.1%; TDP1 inh: 5.4%; CtBP-E1A blk: 16.5; TDP1 cell noCPT: -1.8%; Six1-Eya2 inh: 0.6; IL1B secr inh: 13.1

Results for O=C(CSC1=Nc2ccccc2N=C(c2ccc(F)cc2)C1)NCc1ccc(Cl)cc1 ?
DT40 TDP1 CPT: 20.6µM*; TDP1 inh: 5.3%; TDP1 cell noCPT: inconclusive

Results for Cc1ccc(OCC(=O)NNC(=O)c2ccc(-n3cncn3)c([N+](=O)[O-])c2)cc1 ?
DT40 TDP1 CPT: -7.7%; TDP1 inh: 0.4%; CtBP-E1A blk: 2.2; TDP1 cell noCPT: inconclusive; Six1-Eya2 inh: -4.4; IL1B secr inh: 2.7

What do the screens show for `O=C(c1ccccn1)N(Cc1cc2ccccc2[nH]c1=O)C1CCCCC1`?
DT40 TDP1 CPT: -19.3%; TDP1 inh: 4.2%; CtBP-E1A blk: 1.5; TDP1 cell noCPT: -21.1%; Six1-Eya2 inh: -6.0; IL1B secr inh: 12.3

What do the screens show for `CC1(C)CNC(=O)CC(C)(C)N1O`?
DT40 TDP1 CPT: -10.9%; TDP1 inh: 2.3%; CtBP-E1A blk: -29.0; TDP1 cell noCPT: 3.0%; Six1-Eya2 inh: -0.5; IL1B secr inh: -4.0

What do the screens show for `CCn1c(SCC(=O)NC2CCCCC2)nnc1C(CO)NC(=O)c1ccccc1` (centres undefined)?
DT40 TDP1 CPT: -9.1%; TDP1 inh: -12.7%; CtBP-E1A blk: -0.7; TDP1 cell noCPT: -5.3%; Six1-Eya2 inh: 11.8; IL1B secr inh: inactive

Results for Cc1ccc(OCCOC(=O)c2cc(S(=O)(=O)N3CCCCC3)ccc2N2CCOCC2)cc1 ?
DT40 TDP1 CPT: 16.4µM*; TDP1 inh: 0.5%; CtBP-E1A blk: -3.3; TDP1 cell noCPT: 13µM*; Six1-Eya2 inh: -6.0; IL1B secr inh: 0.6

How did CN(Cc1ccc(Cl)cc1Cl)C(=O)CN1C(=O)NC2(CCCC2)C1=O do in these assays?
DT40 TDP1 CPT: -7.8%; TDP1 inh: -9.1%; CtBP-E1A blk: 4.7; TDP1 cell noCPT: inconclusive; Six1-Eya2 inh: -0.5; IL1B secr inh: -5.5

What do the screens show for `COc1ccc(S(=O)(=O)N2CCC(C(N)=O)CC2)c2ccccc12`?
DT40 TDP1 CPT: -1.3%; TDP1 inh: 5.3%; CtBP-E1A blk: -0.8; TDP1 cell noCPT: inconclusive; Six1-Eya2 inh: -14.8; IL1B secr inh: 0.0

How did Clc1ccc2nc(-c3ccccc3)c(Cc3ccccc3)n2c1 do in these assays?
DT40 TDP1 CPT: inconclusive; CtBP-E1A blk: 3.6; TDP1 cell noCPT: 18.4µM*; Six1-Eya2 inh: -2.7; IL1B secr inh: 61.0

What do the screens show for `COc1ccccc1N=C1SC(C(=O)Nc2cccc(Cl)c2Cl)C(N)=C1C(N)=O` (centres undefined)?
DT40 TDP1 CPT: 2.91µM*; TDP1 inh: 8.2%; CtBP-E1A blk: -0.8; TDP1 cell noCPT: 3.26µM*; Six1-Eya2 inh: -9.1; IL1B secr inh: -22.7

Results for Cn1c(=O)c2c(nc(CCc3ccccc3)n2C)n(C)c1=O ?
DT40 TDP1 CPT: -27.2%; CtBP-E1A blk: -12.4; TDP1 cell noCPT: -18.8%; Six1-Eya2 inh: -18.8; IL1B secr inh: 16.5

Results for CCOc1ccc2oc(-c3ccccc3)c(C(=O)N(C)C)c2c1 ?
DT40 TDP1 CPT: inconclusive; TDP1 inh: 7.0%; CtBP-E1A blk: -7.7; TDP1 cell noCPT: 18.4µM*; Six1-Eya2 inh: -6.3; IL1B secr inh: -0.3

Results for COCc1ccc(O)c2ncccc12 ?
DT40 TDP1 CPT: 4.61µM*; TDP1 inh: 8.0%; CtBP-E1A blk: -95.0*; TDP1 cell noCPT: 4.61µM*; Six1-Eya2 inh: -91.2*; IL1B secr inh: 118.2

Results for COc1ccc(Cc2nnc(SCC(=O)Nc3cc(Cl)ccc3OC)[nH]c2=O)cc1 ?
DT40 TDP1 CPT: inconclusive; TDP1 inh: -1.6%; CtBP-E1A blk: 0.1; TDP1 cell noCPT: inconclusive; Six1-Eya2 inh: -2.2; IL1B secr inh: 5.0

How did CCOC(=O)c1cc(-c2ccccc2)n(CCC(=O)Nc2ccc(Cl)c(C(F)(F)F)c2)c1C do in these assays?
DT40 TDP1 CPT: 3.66µM*; TDP1 inh: 0.9%; TDP1 cell noCPT: 4.61µM*

Results for O=C1CCS/C(=N\N=C\c2ccc(Cl)cc2Cl)N1 ?
DT40 TDP1 CPT: 15.5%; TDP1 inh: 5.7%; CtBP-E1A blk: -5.4; TDP1 cell noCPT: inconclusive; Six1-Eya2 inh: -1.5; IL1B secr inh: -16.0

How did COc1cccc(CNC(=O)CSC2=Nc3ccccc3N=C(c3ccc(F)cc3)C2)c1 do in these assays?
DT40 TDP1 CPT: 20.6µM*; TDP1 inh: 3.0%; TDP1 cell noCPT: inconclusive

What do the screens show for `CC1CCCCN1Cc1c(O)ccc2c(=O)c(-c3nc4ccccc4s3)c(N)oc12` (centres undefined)?
DT40 TDP1 CPT: inconclusive; TDP1 inh: 0.6%; CtBP-E1A blk: inconclusive; TDP1 cell noCPT: 23.1µM*; Six1-Eya2 inh: inconclusive; IL1B secr inh: -29.9

Results for Cn1ncc2nc(SCC(=O)Nc3ccc(Br)cc3F)n(Cc3ccccc3)c(=O)c21 ?
DT40 TDP1 CPT: inconclusive; TDP1 inh: -5.5%; TDP1 cell noCPT: inconclusive

What do the screens show for `COC(=O)Nc1nc2ccc(SC(C)C)cc2[nH]1`?
DT40 TDP1 CPT: 0.82µM*; TDP1 inh: 5.7%[56.1 µM]; CtBP-E1A blk: -18.8; TDP1 cell noCPT: 3.26µM*; Six1-Eya2 inh: 6.5; IL1B secr inh: 33.5

How did COc1ccc(C(C)C)cc1S(=O)(=O)N1CCN(c2ccccc2)CC1 do in these assays?
DT40 TDP1 CPT: inconclusive; TDP1 inh: 2.4%; CtBP-E1A blk: -2.1; TDP1 cell noCPT: -18.9%; Six1-Eya2 inh: -12.6; IL1B secr inh: 0.0

How did COc1ccc2c(c1)C(=O)N1[C@H]3c4cc(Br)ccc4OC[C@@H]3[C@H](c3ccccc3)[C@]1(C)C(=O)N2 do in these assays?
DT40 TDP1 CPT: inconclusive; TDP1 inh: -2.0%; CtBP-E1A blk: -2.6; TDP1 cell noCPT: inconclusive; Six1-Eya2 inh: -7.7; IL1B secr inh: -17.6
